This test can be described thus: Quantitative high throughput screen to test activity of anti-malarial compounds in the Dd2 strain of Plasmodium Falciparum. The note with it: P. falciparum Dd2 in RBCs, SYBR Green growth, 72 h. The text has this: NIH Molecular Libraries Probe Production Network [MLPCN] NIH Chemical Genomics Center [NCGC] MLPCN Grant: R21 NS059500 Assay Provider: David Fidock and Eric Ekland, Columbia University The goal of this screen is to measure the ability of a set of anti-malarial compounds to inhibit the Dd2 strain of P. falciparum. These compounds have been screened in a delayed death phenotype assay and have been identified as inhibitors of the delated death phenotype, by inhibiting the development of the apicoplast in the malarial parasite Plasmodium falciparum (described below) The biochemical processes that make this organelle essential for erythrocytic stage parasites are not well understood. However, antibiotics, such as azithromycin and tetracycline, which target the apicoplast translational machinery, have a potent antimalarial effect. […] We have developed a cell-based assay that measures parasite growth based on the expression of an integrated copy of a firefly luciferase reporter. To detect small molecules that cause this 'delayed death' phenotype, erythrocytes infected with the luciferase-expressing parasites were incubated with compounds for either one or two generations, corresponding to 48 and 96 hours, respectively. […] Growth inhibition is detected by a decrease in luciferase activity […]

Consider two molecules from PubChem BioAssay AID504604 (National Center for Advancing Translational Sciences (NCATS), 2011).

Molecules are shown by their SMILES. The source made the active and inactive calls. The call rests on the fitted dose curve; in most records, active means well fitted inhibition curve with a large enough effect; inconclusive means small, poorly fitted or top-dose-only effect; inactive means flat fitted curve, though single readings scatter.

Consider `C[C@@H]1CN([C@@H](C)CO)C(=O)c2cc(NC(=O)Nc3ccccc3)ccc2O[C@@H](C)CCCCO[C@H]1CN(C)C(=O)Oc1ccccc1`, for which the Potency was 8.96 µM (active). For `COc1ccc(COC[C@H](C)N2C[C@@H](C)[C@H](CN(C)S(=O)(=O)c3ccc(F)cc3)OCCCC[C@H](C)Oc3ccc(NC(=O)Nc4ccccc4)cc3C2=O)cc1`, the Potency was 0.0142 µM (active).
